PubChem BioAssay (NCI)
About 79,000 compounds went through this panel and 15% of them were active in at least one assay; those are over-represented in the sample as a whole. Unmarked numbers belong to inactive results. Activity calls are given as the source filed them. No stated cut-off is given here; in the data, active means growth inhibition above about 70%; inactive means the rest.

Columns and labels:
[1] = NCI Yeast Anticancer Drug Screen. Data for the rad50 strain (AID 155);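 further: 0% = growth of vehicle-only cultures of the same strain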; conditions: S. cerevisiae rad50 strain growth inhibition; at 50.0 µM; stronger effect = higher value
How it was run: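 Inhibition values express reduced yeast growth in compound-treated cultures relative to vehicle-treated controls.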

[2] = NCI Yeast Anticancer Drug Screen. Data for the mec2-1 strain (AID 157); conditions: S. cerevisiae mec2-1 strain, at 50.0 µM, stronger effect = higher value
How it was run: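 Using mec2-1 yeast: add compound, measure growth, express inhibition versus vehicle-treated cultures.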

[3] = NCI Yeast Anticancer Drug Screen. Data for the sgs1 mgt1 strain (AID 161);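 further: 0% = growth of cultures given vehicle only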; conditions: S. cerevisiae sgs1 mgt1 strain, at 50.0 µM, stronger effect = higher value
How it was run: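 This yeast growth screen uses a strain with defined DNA-repair lesions; compound-treated growth is compared with vehicle-treated growth.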

[4] = NCI Yeast Anticancer Drug Screen. Data for the cln2 rad14 strain (AID 165);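 further: 0% = growth equal to vehicle treated cultures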; conditions: S. cerevisiae cln2 rad14 strain, at 50.0 µM, stronger effect = higher value
How it was run: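 Yeast strain cln2 rad14, bearing defects in cell cycle control and DNA repair, serves as the test system; values reflect growth inhibition compared with vehicle.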

[5] = NCI Yeast Anticancer Drug Screen. Data for the bub3 strain (AID 167); conditions: S. cerevisiae bub3 mutant strain, at 50.0 µM, stronger effect = higher value
How it was run: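 Steps: expose the mutant yeast strain to compound; grow alongside vehicle-treated cultures; measure growth; express inhibition against the vehicle cultures.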

[6] = NCI Yeast Anticancer Drug Screen. Data for the mlh1 rad18 strain (AID 175); conditions: S. cerevisiae mlh1 rad18 strain growth inhibition; at 50.0 µM; stronger effect = higher value
How it was run: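 Steps: expose repair-defective yeast to compound; measure growth; express inhibition against vehicle-treated controls.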

Structure (SMILES)	growth inhibition [1] [%]	growth inhibition [2]	growth inhibition [3]	growth inhibition [4]	growth inhibition [5] [%]	growth inhibition [6]
O=C(O)c1ccc(S(=O)(=O)N=Nc2c(O)[nH]c3ccccc23)cc1	-6.6	-5.2%	-35%	-1.15%	-37	-7.45%
Fc1ccc(CSc2cnnc(SCc3ccc(F)cc3)c2SCc2ccc(F)cc2)cc1	-23.2	2.75%	-20.2%	-21.9%	-13.9	-34.7%
CCOC(=O)c1cn(C)c2c1C(O)=C(C(=O)OC)CC(=O)N2	4.5	1.1%	-14.2%	7.2%	-12.6	-26.8%
COC(C(=O)C(O)C(C)O)C1CC2C=C3C=C(OC4CC(OC5CC(O)C(OC)C(C)O5)C(OC(C)=O)C(C)O4)C(C)C(=O)C3=C(O)C2=C(O)C1OC1CC(OC2CC(OC3CC(C)(O)C(OC(=O)C(C)C)C(C)O3)C(O)C(C)O2)C(O)C(C)O1 (configuration not stated)	51	50.7%	38.5%	81.9% (active)	26.4	45.8%
S=C1NC(/C=C/c2ccccc2)Nc2ccccc21 (configuration not stated)	62.2	79.1% (active)	73% (active)	81.8% (active)	27.6	88.2% (active)
COc1cccc2cc(C(C)=O)c(=O)oc12	8.65	-5.35%	1.6%	3%	9.05	2.85%
N#CC(F)(F)C(F)(F)C(F)(F)C(F)(F)C(F)(F)C(F)(F)C(F)(F)F	33.5	-18.8%	-11.2%	-21.8%	-15.3	-4.6%
O=C(O)C1CCCC2C(O)CCC(O)C12 (configuration not stated)	-10.4	-15.4%	-1.85%	-12.9%	-7.2	-34.1%
COC(=O)C(=O)c1c2ccccc2n2ccc3c4ccccc4[nH]c3c12	25.9	8.9%	-5.75%	10.1%	9.6	10.5%
NC1=NN(c2ccccc2)C(=O)C1/C(=N\NC(=O)c1cc2ccccc2cc1O)C(=O)Nc1cccc(C(F)(F)F)c1 (configuration not stated)	47	15.7%	-33.5%	19.9%	20.5	31.4%
Cc1sc2nc3n(c(=O)c2c1C)N=CN(c1ccc(F)cc1)C3	0.85	-0.45%	8.85%	-17.1%	-7.5	-32.6%
CC(=O)CC(=O)NN(C)C	-4.8	-32.4%	-28.9%	8.5%	-36.4	9.85%
O=c1n(-c2ccccc2)c(=O)n2c(-c3ccccc3)c(-c3ccccc3)n12	38.5	-23.7%	-36.5%	-12.6%	-23.6	-30.8%
CC1=CN(c2ccccc2)S2=C1c1sc3c(c1N2c1ccc(Br)cc1)CCCC3 (configuration not stated)	0.9	-21.9%	-27.5%	14.4%	3.15	-52.2%
O=C1c2cc3c(cc2CC12Cc1cc4c(cc1C2=O)CCCC4)CCCC3	-42.1	-14.2%	-22.3%	-16.8%	-4.25	-37.1%
CN1CCN(S(=O)(=O)C(c2ccccc2)C2(O)CCCCC2)CC1 (configuration not stated)	-1.3	10.2%	9.05%	-6.25%	-8.15	12.2%
CC(=O)Nc1cccc(Cc2cccc(NC(C)=O)c2)c1	2.75	-13.3%	-11.9%	-43.4%	-5.1	-11.6%
Cc1cc(Br)cc(C)c1NC(=O)C(=O)CC(=O)c1sc(-n2nc(-c3ccccc3)cc2-c2ccccc2)nc1C	5.7	1.75%	-32.5%	28.5%	33.8	15.7%
CC(OS(C)(=O)=O)C(C)OS(C)(=O)=O (configuration not stated)	2.4	-9.35%	-11.7%	-10.4%	0.95	-19.6%

Structure (SMILES)	growth inhibition [1] [%]	growth inhibition [2]	growth inhibition [3]	growth inhibition [4]	growth inhibition [5] [%]	growth inhibition [6]
Cc1cc(Cl)ccc1N1C(=O)C(=O)C(c2nc3ccccc3s2)/C(=N\NC(=O)c2ccccc2O)C1=O (configuration not stated)	-37.9	0.45%	-9.8%	10.8%	-15.2	-14.9%
O=C(CN1C(=O)c2ccccc2C1=O)OCC1CCCN2CCCCC12 (configuration not stated)	16.6	-3.3%	4.9%	-3.55%	-6.25	-29.4%
CCCCOC(=O)C1C=C(N)CCC1 (configuration not stated)	12.8	6.8%	-3.35%	-32.6%	-9.05	-16.4%
N#C/C(=C/N1C(=O)CC(=O)NC1=S)c1cccc(Cl)c1	-30.7	-14.3%	-31.2%	18.2%	-28.8	-48.5%
CN(Cc1cnc2nc(N)nc(N)c2n1)c1ccc(C(=O)NC(CCC(=O)OC(C)(C)C)C(=O)O)cc1 (configuration not stated)	13.7	32.4%	4.5%	-20.1%	-2.55	-1.2%
O=C(Cc1nc2ccc(C(=O)c3ccccc3)cc2[nH]c1=O)C(=O)Nc1ccc(Br)cc1	-27.6	-28.9%	-2.65%	-9.4%	-3.3	-3.7%
CC(=O)c1c(P(=O)(OC(C)C)OC(C)C)nn(-c2ccc([N+](=O)[O-])cc2)c1C	59.1	20.1%	22.1%	-0.95%	14.2	32.2%
C=C(C)C1Cc2c(cc(OC)c3c(=O)c4cccc(O)c4oc23)O1 (configuration not stated)	43.1	15.4%	-1.95%	25.4%	-20.2	-21.4%
CC(=O)NC(Cc1ccccc1)C(=O)NN (configuration not stated)	7.15	-8.3%	-11.2%	-0.35%	-6.55	-22.3%
ClCCOCc1ccc(Cl)cc1Cl	24.6	8.9%	8.4%	0.7%	-3.7	19.9%
NC(=O)C1C(=O)c2cccc3c2C1CCCC3 (configuration not stated)	-11	9.85%	-5.6%	-31%	-11	20.7%
COc1ccc(OC)c(NC(=O)C(=O)NNC(=O)c2sc(NNC(C)=O)nc2C)c1	66.7	28.8%	47.4%	26.5%	61	30.8%
O=C(/C=C/c1ccccc1)Nc1ccc([N+](=O)[O-])cc1Cl	4.75	10.7%	12%	-1.95%	26.2	18.5%
Cc1ccc(CNC(=O)Nc2c(C)cccc2C)cc1C	8.8	2.55%	9.75%	-6.3%	14.4	3.45%
O=C(CCCC(=O)Nc1ccc2[nH]c3ccccc3c(=O)c2c1)Nc1ccc2[nH]c3ccccc3c(=O)c2c1	12.7	-8.6%	-0.3%	20.9%	-3.55	2.95%
Cc1ccc(N2C(=O)/C(=C/c3ccc(N(CCC#N)CCC#N)cc3)CC2(O)c2ccccc2)cc1 (configuration not stated)	-12.1	-12.6%	-38.3%	-23.8%	-13.1	-5.55%
Cc1n[nH]c(=S)n1NC=O	-12.3	-6.3%	-4.7%	-20.2%	-4.95	-15.8%
C[Si](C)(C)O[Si](C)(C)CCl	-28.9	-12.4%	-3.1%	-10.2%	-6.2	-34.2%
